# PLK1 PBD block = PLK1 (human) polo-box domain binding inhibition; P53350; Plk1 PBD binding of FITC phosphopeptide, fluorescence polarization; Potency, µM, for the others: max response, negative = inhibition, actives largely listed as inhibitors; hit rate 2.8% among 360,000; also: series mostly up to about 57 µM; nearly all actives have a fitted effect of over 65% in size
# Target sequence (P53350 whole entry, looked up, the tested form may be a part): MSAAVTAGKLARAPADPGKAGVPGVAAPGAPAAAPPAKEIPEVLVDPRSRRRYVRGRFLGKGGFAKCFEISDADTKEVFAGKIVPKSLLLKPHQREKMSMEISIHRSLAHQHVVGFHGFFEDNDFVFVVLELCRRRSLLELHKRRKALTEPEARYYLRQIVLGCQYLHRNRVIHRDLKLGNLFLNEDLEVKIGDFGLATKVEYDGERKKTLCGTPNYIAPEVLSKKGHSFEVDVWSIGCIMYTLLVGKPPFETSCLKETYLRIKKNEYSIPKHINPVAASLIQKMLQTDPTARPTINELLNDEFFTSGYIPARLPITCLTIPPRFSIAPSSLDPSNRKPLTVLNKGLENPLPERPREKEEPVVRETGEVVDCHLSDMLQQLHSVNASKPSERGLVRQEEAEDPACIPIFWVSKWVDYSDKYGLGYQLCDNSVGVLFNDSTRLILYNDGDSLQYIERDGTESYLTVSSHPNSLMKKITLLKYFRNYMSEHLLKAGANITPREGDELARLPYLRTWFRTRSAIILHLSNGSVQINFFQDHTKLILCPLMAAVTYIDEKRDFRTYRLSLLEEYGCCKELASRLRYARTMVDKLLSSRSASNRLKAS
# TDP1 cell noCPT = qHTS for Inhibitors of human tyrosyl-DNA phosphodiesterase 1 (TDP1): qHTS in cells in absence of CPT. hit rate 15% among 420,000. Potency, µM (series often up to 46.2 µM), inactives show at the highest dose activity change, negative = growth inhibition, usual class: inhibitors. AID 686978, 2013. DT40 Tdp1-/- hTDP1 cells, no CPT, ATP luminescence, 48 h; also: nearly all actives have a fitted effect of over 55% in size
#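 Compound effects on proliferation are scored in DT40 Tdp1-/-;hTDP1 cells in the absence of CPT. ATP levels (CellTiter-Glo luminescence) are recorded after a ≥48 hr, 37 °C incubation.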
# KAT2A inh = blocks human GCN5L2 histone acetyltransferase; Q92830; GCN5L2 HAT assay, ThioGlo1 CoA-SH fluorescence; Potency, µM (top dose mostly 58.9 µM), inactives show top-dose activity change, negative = inhibition, hits mostly inhibitors; hit rate 0.21% among 390,000; AID 504327
#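 GCN5L2 (20nM final) in 50mM HEPES, 0.1mM EDTA pH 7.5, 0.01% Tween-20 was preincubated 15 min at room temperature with compound, then given ThioGlo1 (50uM), H3(1-25) peptide (75uM) and acetyl-CoA (70uM); CoA-thiol fluorescence (Ex340/Em540) was read at 0 and 20 min.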
# TDP1 inh = blocks human tyrosyl-DNA phosphodiesterase 1 | Q9NUW8 | recombinant TDP1, AlphaScreen DNA substrate cleavage | Potency, µM (top dose mostly 130 µM), for inactives: top-dose activity change, negative = inhibition, hits mostly inhibitors | hit rate 0.28% among 350,000 | AID 485290; also: nearly all actives have a fitted effect of over 40% in size
#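 Here, a 5' biotin and 3' phosphotyrosine-FITC DNA oligonucleotide reports Tdp1 activity: intact substrate bridges AlphaScreen beads, while cleavage leaves a 3' phosphate and drops signal. All incubations at room temperature.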
# VDR inh = vitamin D3 receptor (human) inhibition | hit rate 0.93% among 400,000 | Potency, µM, without a hit: max response, negative = inhibition, most hits filed as inhibitors | VDR-SRC2-3 peptide fluorescence polarization, 2 h
#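 After 23 nl compound addition and a short centrifugation, plates sat for 2 hours at ambient temperature; polarization of fluorescence then indicated loss of VDR binding to peptide SRC2-3.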
# DT40 TDP1 CPT = growth inhibition of DT40 Tdp1-/-;hTDP1 cells with camptothecin (screen for TDP1 inhibitors); chicken DT40 Tdp1-/-;hTDP1 cells + 20 nM CPT, ATP luminescence, 48 h; Potency, µM (titrated, usually from 46.2 µM), inactives show top-dose activity change, negative = growth inhibition, most hits filed as inhibitors; hit rate 12% among 420,000; also: nearly all actives have a fitted effect of over 55% in size
#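 Chicken DT40 Tdp1-/- cells complemented with human TDP1, 400 cells/well, exposed to compounds plus 20 nM camptothecin for at least 48 h at 37 C; viability read as ATP content by CellTiter-Glo luminescence.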
# Numbers without * were called inactive; ? = inconclusive; / = no result shown; ! = a repeat was not active; [ ] = another dose, or the depositor's remark. This is a sample that favours compounds with a hit; in the whole collection about 18% have one here. Calls follow the shape of the dose curve; as a rule, active = well fitted curve in the direction sought with a large enough effect; inconclusive = small, poorly fitted or top-dose-only effect, or another doubt; inactive = no such curve, though single readings can be large; an effect the other way counts as inactive or inconclusive. % is scaled to controls: 0 for no effect and ±100 for the full control effect; potency is read from the fitted curve at half-maximal effect.
SMILES,PLK1 PBD block,TDP1 cell noCPT,KAT2A inh,TDP1 inh,VDR inh,DT40 TDP1 CPT
CCOc1ccccc1CNc1ncnc2onc(-c3ccc(F)cc3)c12,/,23µM*,-1%,2%,-1%,16µM*
CCCc1nc(NCCO)c(C#N)c2c1CCCC2,0%,-28%,0%,/,-4%,4%
CC1CCC(=O)N(CCC#N)CC1 (centres undefined),-12%,1%,2%,/,-1%,5%
COc1ccc(NC(=O)CN2C(=O)COc3ccccc32)cc1OC,14%,-15%,-13%,/,-9%,4%
CC1(C)CC2(CC(c3ccccc3)c3ccc(O)cc3O2)NC(=S)N1 (centres undefined),-10%,9.2µM*,-8%,7%,-16%,?
CCC(=O)Nc1ccc(C(=O)OCc2ccccc2)cc1,0%,-1%,-8%,-5%,15%,-20%
Cc1cc(Cl)ccc1OCC(=O)NCC(c1cccs1)N1CCOCC1 (centres undefined),-7%,16µM*,4%,/,-9%,?
O=C(Nc1ccc(Cl)cc1)c1cccc(S(=O)(=O)Nc2ccccn2)c1,-4%,-21%,-3%,4%,-4%,-28%
CCn1cc(C(=O)NCCc2ccc(Cl)cc2)c(=O)c2cc(S(=O)(=O)N3CCOCC3)ccc21,/,3%,-1%,7%,8%,7%
Nc1sc2c(c1C(=O)NCCc1ccccc1)CCCC2,?,15µM*,/,/,/,?
N#CCCN(C(=S)Nc1ccc(S(=O)(=O)N2CCOCC2)cc1)c1ccccc1F,-28%,-27%,-14%,-4%,7%,-23%
Cc1ccc(C)c(OCC(O)CN2CCN(CCN3C(=O)c4cccc5cccc(c45)C3=O)CC2)c1 (centres undefined),23%,18µM*,-6%,0%,-5%,16µM*
O=C1c2cc(Br)ccc2N(Cc2ccc(Br)cc2)S(=O)(=O)C1c1cc(Cl)c(Cl)cc1[N+](=O)[O-] (centres undefined),21µM*,?,?,9%,-27%,-27%
COC(=O)c1ccc(Sc2ccc(C)cc2)c(N)c1,27µM*,-24%,-25%,-2%,-25%,?
COCCN1C(=O)CCC1(C)C(=O)NC1CCCCC1 (centres undefined),2%,10%,/,/,/,8%
Cc1nn(C(C)C(=O)N2CCN(c3ccc(F)cc3)CC2)c(=O)c2c1sc1ccccc12 (centres undefined),/,-24%,-7%,6%,-1%,-20%
O=C(Nc1cccc(F)c1)N1CCCC2(CCN(C(=O)c3ccco3)CC2)C1,/,-20%,5%,/,2%,-121%
COc1cc(C(=S)N2CCOCC2)cc(OC)c1OC(=O)Cc1ccc(F)cc1,7.5µM*,?,-4%,-6%,?,1%
O=C(CCC1CCCC1)NCCS(=O)(=O)N1CCN(c2ccccc2F)CC1,5%,15µM*,-7%,1%,2%,?
CCOc1cc(CNc2ncnc3nc[nH]c23)ccc1OC,-3%,26µM*,1%,9%,-21%,?
CC(=O)c1cccc(CN2CCC(CO)(CCCc3ccccc3)CC2)c1,3%,23µM*,-7%,-1%,-10%,?
CCN1c2ccccc2-c2nc(SCC(=O)NCc3ccccc3)ncc2S1(=O)=O,/,23µM*,-11%,-3%,19%,18µM*
Cc1ccc(OCC(=O)Nc2cccc(-c3nnc(-c4ccccc4)o3)c2)cc1,-3%,16µM*,-4%,5%,-25%,16µM*
CC(=O)NCCNC(=O)C1(C)Cc2c(-c3cccc(C(F)(F)F)c3)ccnc2O1 (centres undefined),2%,10%,/,/,/,11%
CN1CCc2c(sc(NC(=O)c3ccco3)c2C(N)=O)C1,-8%,-1%,-3%,2%,-8%,13%
